# BAZ2B block: blocks human BAZ2B; Q9UIF8; AlphaScreen BAZ2B-H3K14Ac peptide displacement; Potency, µM (series often up to 114 µM), inactives show at the top dose activity change, negative = inhibition, hits mostly inhibitors; 360,000 tested, 4.4% active; note: % is set by controls: 0 for no effect and ±100 for the full control effect; nearly all actives have a fitted effect of over 60% in size
#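 AlphaScreen luminescence quantifies BAZ2B engagement of H3K14Ac peptide; the protein and biotinylated peptide are both at 50 nM final, buffer PBS pH 7.4 with 0.01% Tween-20, all steps at room temperature.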
# JMJD2A Tudor: inhibitors of human JMJD2A Tudor domain. Potency, µM (series often up to 114 µM), inactives show at the top dose activity change, negative = inhibition, actives largely listed as inhibitors. AlphaScreen JMJD2A-Tudor / H3K4me3 peptide binding. 390,000 tested, 4.4% active. AID 504339. O75164; note: % is set by controls: 0 for no effect and ±100 for the full control effect; nearly all actives have a fitted effect of over 50% in size
# Sfp PPTase inh: blocks B. subtilis Sfp PPTase activity. Biochemical Sfp PPTase activity, qHTS. Potency, µM, without a hit: largest response in the series, negative = inhibition, actives largely listed as inhibitors. 310,000 tested, 3.5% active. AID 1490;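 note: the enzyme is Sfp with the accession as filed and its product quenches rhodamine fluorescence; 0% = enzyme reaction without inhibitor and -100% = no enzyme wells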
#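 Compounds were incubated with enzyme (final 15 nM) for 15 min at room temperature before substrate addition started the reaction. Fluorescence at 525 nm excitation, 598 nm emission was recorded immediately and after 30 minutes.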
# G9a block: inhibitors of human histone lysine methyltransferase G9a; Potency, µM (top dose mostly 102 µM), without a hit: top-dose activity, negative = inhibition, actives largely listed as inhibitors; G9a H3K9 monomethylation, AlphaScreen, 2 h; 350,000 tested, 8.8% active; AID 504332; Q96KQ7; note: % is set by controls: 0 for no effect and ±100 for the full control effect; nearly all actives have a fitted effect of over 75% in size
#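 G9a (20 nM) preincubated 15 min RT with compounds, then 500 nM biotinylated H3K9 peptide and 20 uM SAM added; 2 h RT reaction. Monomethyl-H3K9 product detected by AlphaScreen with anti-H3K9me1 antibody, streptavidin donor and anti-rabbit IgG acceptor beads.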
# HP1b binding inh: blocks HP1-beta chromodomain binding to methylated histone tails; P83916; AlphaScreen HP1-beta / biotin-H3K9me3 peptide binding; Potency, µM (titrated, usually from 114 µM), inactives show at the highest dose activity change, negative = inhibition, most hits filed as inhibitors; 390,000 tested, 0.56% active; AID 540317; note: nearly all actives have a fitted effect of over 70% in size
#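 Compound inhibition of the preformed complex between 50 nM HP1-beta and 50 nM biotinylated H3K9me3 peptide was read by AlphaScreen. Buffer was PBS pH 7.4 with 0.01% Tween-20. Incubations ran 30 min at room temperature, with 10 ug/mL donor/acceptor beads.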
# L3MBTL1 block: L3MBTL1 (human) inhibition. Q9Y468. AlphaScreen L3MBTL1–H3K9me1 peptide binding. Potency, µM (series often up to 57.1 µM), without a hit: top-dose activity, negative = inhibition, actives largely listed as inhibitors. 230,000 tested, 0.66% active. AID 485360; note: % is set by controls: 0 for no effect and ±100 for the full control effect; nearly all actives have a fitted effect of over 60% in size
#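 L3MBTL1 (50 nM) pre-complexed 30 min with biotinylated H3(1-15)K9me1 peptide (75 nM), then compounds added for 30 min at room temperature; AlphaScreen streptavidin donor/nickel chelate acceptor beads (10 ug/mL final) read after 30 min dark incubation.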
# Numbers without * were called inactive; u = inconclusive; x = not tested or not shown; ! = a repeat was not active; [ ] = another dose, or the depositor's remark. Rows were chosen to be rich in hits. Some 12% of all compounds tested hit in one or more screens of this group. Calls come from the whole dose curve; as a rule, active = well fitted curve in the direction sought with a large enough effect; inconclusive = small, poorly fitted or top-dose-only effect, or another doubt; inactive = no such curve, though single readings can be large; an effect the other way counts as inactive or inconclusive. Potency is the fitted concentration of half-maximal effect.
SMILES,BAZ2B block,JMJD2A Tudor,Sfp PPTase inh,G9a block,HP1b binding inh,L3MBTL1 block
O=C(CC1C(=O)NCCN1Cc1cccc(C(F)(F)F)c1)NC1CCCCCC1 (stereo not given),-21.4%,-30.3%,3.4%,39.8µM*,19.6%,x
O=C(O)CCc1ccc(-c2ccccc2)n1-c1cccc(Br)c1,u,u,x,15.8µM*,-21.5%,x
COc1cccc(C2Nc3ccc4ccccc4c3C3=C2C(=O)CC(C)(C)C3)c1OCC(=O)O (stereo not given),-32.6%,15.0%,19.2%,-5.5%,48.0%,0.6%
CC(C)=NOc1nc(N(C)C)nc(N2CCOCC2)n1,-14.3%,56.2µM*,-2.6%,26.5%,-0.9%,-5.8%
CC(=O)N1CCc2cc(S(=O)(=O)NC(Cc3ccccc3)C(=O)Nc3ccc(Cl)cc3)ccc21 (stereo not given),x,-1.7%,x,6.6%[59 µM],28.1%,x
N[C@@H](CCS(=O)O)C(=O)O,x,x,39.8µM*!,38.4%[59 µM],x,x
Cc1cc(N/C=C/C(=O)c2cccs2)ccc1F,26.6%,33.0%,-4.4%,-4.9%,69.1%,9.8%
Cc1ccccc1C(=O)NC(=S)Nc1ccccc1N1CCCC1,25.1µM*,25.1µM*,8.2%,20µM*,u,u
O=C(O)CSc1nnc(Cc2ccccc2)n1Cc1ccccc1,-7.4%,-17.9%,3.3%,-28.6%[2.33 µM],27.7%,x
S=C(NCCc1ccccc1)Nc1cccc2cnccc12,u,-30.1%,50.1µM*,50.1µM*,-8.4%,-8.5%
COc1cc(NS(=O)(=O)c2ccc(C(=O)O)cc2)c2nc(C)ccc2c1,x,-6.8%,x,x,46.3%,x
COC(=O)c1sc(NC(=S)NC(=O)c2ccc(F)cc2)nc1C,-21.4%,x,4.0%,-0.5%[59 µM],x,x
CN(CCNC(=O)c1cc2c(=O)n(C)c3ccccc3c2n1C)Cc1ccccc1,-35.3%,-26.1%,-11.0%,50.1µM*,28.1%,x
CC(C)(C)NC(=O)/C(=C/c1ccco1)c1ccccc1,u,4.8%,u,30.3%[0.501 µM],22.2%,0.0%
Cc1ccc(C2=C/C(=C/c3cccs3)C(=O)O2)cc1,u,u,-1.0%,u,-8.0%,-16.8%
O=C(O)CCC(=O)C(=O)O (tested in a mixture with another compound),x,x,-6.3%,x,x,x
CCOC(=O)NC(=O)CSc1ccc(S(=O)(=O)N2CCCCC2)cn1,x,-8.1%,x,x,61.0%,-5.1%
O=[N+]([O-])c1cccc(-c2csc(N/N=C/c3cccc(O)c3)n2)c1,u,56.2µM*,50.1µM*,35.5µM*,44.7µM*,x
O=C1NN(c2ccccc2)C(=O)/C1=C\c1cccn1-c1ccc(Cl)c([N+](=O)[O-])c1,-25.7%,u,4.0%,-18.4%,-12.1%,x
CCC1Oc2ccccc2N(CC(=O)NCCCN2CCN(c3ccc(OC)cc3)CC2)C1=O (stereo not given),-33.3%[57.1 µM],u,9.8%,u,22.6%,x
Cc1ccc(Sc2ccc(CN3CCCCC3)cc2[N+](=O)[O-])cc1,u,35.5µM*,-2.8%,17.8µM*,u,u
Oc1ccc(N2CCN(Cc3nc4ccccc4[nH]3)CC2)cc1,-34.7%,50.1µM*,56.2µM*,11.2µM*,u,x
CCc1ccc(-c2ccc(C(=O)O)cc2)nc1,7.7%,-13.6%,8.9%,-5.6%[59 µM],12.4%,12.0%
Cc1ccc(CNC(=O)c2cc3c(=O)n(C)c4ccccc4c3n2C)cc1,-3.5%,-18.6%,10.1%,6.0%,8.8%,x
O=C(OCC#CCSc1nnc(-c2cccc3ccccc23)o1)c1cnc[nH]1,u,-34.3%,x,-4.0%[12.7 µM],17.0%,2.7%
COc1ccc(/C=C/C(=O)Nc2ccc3nc4c(c(Nc5ccc(OC)c(OC)c5)c3c2)CCCC4)cc1,8.91µM*,22.4µM*,x,8.91µM*,u,x
COc1cc(C(C)C)c2c(c1)S(=O)(=O)N(COc1cc(=O)n3cccc(OCCN4CCCCC4)c3n1)C2=O,x,x,-18.5%,x,x,x
CCC(=O)Nc1ccc(NC(=O)Cc2ccccc2)cn1,u,-4.1%,3.9%,56.2µM*,15.7%,5.6%
